The nature of test [1]: qHTS assay to identify aromatase inhibitors - cell viability counter screen (AID 743084;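 also: cells stimulated with testosterone during compound exposure; nearly all actives have a fitted effect of over 55% in size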; also: potency is read from the fitted curve at half-maximal effect). (In general: Quantitative high-throughput screening tests each substance at several concentrations.)
Test [2] addresses Aryl hydrocarbon receptor (Homo sapiens) (UniProt P35869). Kind of test: qHTS assay to identify small molecule that activate the aryl hydrocarbon receptor (AhR) signaling pathway (AID 743085). Also: nearly all actives have a fitted effect of over 15% in size. Also: potency is read from the fitted curve at half-maximal effect.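 As to activation: HG2L7.5c1 human HepG2 liver cells with stably integrated DRE-driven firefly reporter; series mostly up to about 70 µM.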 A digest of the protocol: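 A multiplexed format paired cell viability (CellTiter-Fluor fluorescence) with AhR-dependent luciferase output (ONE-Glo luminescence) in the same wells of HepG2 DRE-luc cells after 24 h compound exposure at 37C.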

The nature of test [3]: qHTS assay to identify small molecule antagonists of the peroxisome proliferator-activated receptor gamma (PPARg) signaling pathway - cell viability counter screen (AID 743194). Also: nearly all actives have a fitted effect of over 55% in size. The procedure, abridged:
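Cytotoxicity counter screen in PPARg-bla HEK293H cells, same wells as reporter assay. Compounds plus 50 nM rosiglitazone (final) for 17 h at 37 C, then viability read by CellTiter-Glo luminescence.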

Test [4] is described as follows: qHTS assay for small molecule agonists of the antioxidant response element (ARE) signaling pathway (AID 743202; active = well fitted activation curve with a large enough effect in the signal ratio in the repeat runs, not every such curve was filed as active; the % refers to the signal ratio; also: potency is read from the fitted curve at half-maximal effect). The procedure, abridged:
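ARE-bla HepG2 cells (beta-lactamase reporter under the antioxidant response element), plated 5 hours, then exposed to compounds 16 hours at 37 C. LiveBLAzer B/G FRET substrate added for 2 hours at room temperature; fluorescence intensity read.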

The nature of test [5]: qHTS assay for small molecule agonists of the antioxidant response element (ARE) signaling pathway - cell viability counter screen (AID 743203; calls by dose curve; also: nearly all actives have a fitted effect of over 55% in size; also: potency is read from the fitted curve at half-maximal effect). A digest of the protocol:
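CellSensor ARE-bla HepG2 cells, 2,000 per well, rested 5 hrs at 37C/5% CO2, then exposed to compound in DMSO for 16 hrs; viability read as CellTiter-Glo luminescence after 30 min at room temperature, in the reporter wells.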

Test [6] is described as follows: qHTS assay for small molecule activators of the heat shock response signaling pathway - cell viability counter screen (AID 743209). Also: nearly all actives have a fitted effect of over 50% in size. Also: potency is read from the fitted curve at half-maximal effect. A digest of the protocol: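 CellSensor HSE-bla HeLa cells, plated overnight at 37 C/5% CO2, were exposed to compounds in DMSO for 5 h at 37 C. Viability was then read in the same wells by CellTiter-Glo luminescence after 30 min at room temperature.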

The nature of test [7]: qHTS assay for small molecule activators of the heat shock response signaling pathway (AID 743210; active = well fitted activation curve with a large enough effect in the signal ratio in the repeat runs, with a control signal flat, not every such curve was filed as active; the % refers to the signal ratio; also: potency is read from the fitted curve at half-maximal effect; as to activation: series mostly up to about 63 µM). A digest of the protocol: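 HSE-bla HeLa cells (beta-lactamase reporter under heat shock response elements), plated overnight, then exposed to compounds 5 h at 37 C; LiveBLAzer B/G FRET substrate added, 2.5 h at room temperature, fluorescence intensity read.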
Test [8] in a line: qHTS assay to identify small molecule that activate the aryl hydrocarbon receptor (AhR) signaling pathway - cell viability counter screen (AID 743086).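 Also: HepG2 liver cells carrying the AhR DRE luciferase reporter; series mostly up to about 70 µM; nearly all actives have a fitted effect of over 45% in size.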 A digest of the protocol: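 HepG2-AhR-luc (HG2L7.5c1) cells, 4000/well, treated 24 h at 37 C with compound; viability measured as CellTiter-Fluor fluorescence after 30 min in the same wells as the luciferase read.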
Test [9] concerns the target Peroxisome proliferator-activated receptor gamma (Homo sapiens) (UniProt P37231). Kind of test: qHTS assay to identify small molecule agonists of the peroxisome proliferator-activated receptor gamma (PPARg) signaling pathway (AID 743094; active = well fitted activation curve with a large enough effect in the signal ratio in the repeat runs, not every such curve was filed as active; the % refers to the signal ratio). The procedure, abridged: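 GeneBLAzer PPARg UAS-bla HEK293H cells carrying a stably integrated beta-lactamase reporter were pre-incubated 5 h at 37C, then exposed to compounds in DMSO for 17 h at 37C; LiveBLAzer B/G FRET substrate was added for 1 h at room temperature and fluorescence read.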

Test [10] shares this target. The experiment in a line: qHTS assay to identify small molecule antagonists of the peroxisome proliferator-activated receptor gamma (PPARg) signaling pathway (AID 743191; calls by dose curve; also: series mostly up to about 63 µM; nearly all actives have a fitted effect of over 30% in size). The procedure, abridged:
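GeneBLAzer PPARg UAS-bla HEK293H cells, 5 h post-plating, exposed to compounds 17 h at 37C. LiveBLAzer B/G FRET substrate added for 1 h at room temperature; beta-lactamase reporter read by fluorescence intensity.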

Structures are written as SMILES. “And” between values parts separate entries of the source, which are not always exact repeats. Equal entries are not always repeated. Inconclusive results are not listed. The source made the active and inactive calls. Unless noted, calls follow the shape of the dose curve; as a rule, active = well fitted curve in the direction sought with a large enough effect in the repeat runs; inconclusive = weak or mixed curves; inactive = no such curve, though single readings can be large; an effect the other way counts as inactive or inconclusive.

Peroxisome proliferator-activated receptor gamma (Homo sapiens), sequence (P37231 whole entry, looked up): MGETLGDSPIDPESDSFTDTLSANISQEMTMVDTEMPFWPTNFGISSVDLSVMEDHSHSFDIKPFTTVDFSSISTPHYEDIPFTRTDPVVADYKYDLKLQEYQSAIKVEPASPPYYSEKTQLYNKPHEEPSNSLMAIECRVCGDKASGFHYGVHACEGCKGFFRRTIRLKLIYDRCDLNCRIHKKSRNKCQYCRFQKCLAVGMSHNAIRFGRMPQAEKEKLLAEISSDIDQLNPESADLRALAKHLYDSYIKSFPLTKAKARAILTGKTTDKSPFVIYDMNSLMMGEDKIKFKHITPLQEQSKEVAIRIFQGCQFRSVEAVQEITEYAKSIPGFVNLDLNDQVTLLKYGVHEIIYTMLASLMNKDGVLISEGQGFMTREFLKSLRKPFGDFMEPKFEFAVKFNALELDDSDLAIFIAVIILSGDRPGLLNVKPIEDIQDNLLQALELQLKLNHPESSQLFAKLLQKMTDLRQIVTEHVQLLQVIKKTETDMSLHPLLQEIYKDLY
Aryl hydrocarbon receptor (Homo sapiens), sequence (P35869 whole entry, looked up): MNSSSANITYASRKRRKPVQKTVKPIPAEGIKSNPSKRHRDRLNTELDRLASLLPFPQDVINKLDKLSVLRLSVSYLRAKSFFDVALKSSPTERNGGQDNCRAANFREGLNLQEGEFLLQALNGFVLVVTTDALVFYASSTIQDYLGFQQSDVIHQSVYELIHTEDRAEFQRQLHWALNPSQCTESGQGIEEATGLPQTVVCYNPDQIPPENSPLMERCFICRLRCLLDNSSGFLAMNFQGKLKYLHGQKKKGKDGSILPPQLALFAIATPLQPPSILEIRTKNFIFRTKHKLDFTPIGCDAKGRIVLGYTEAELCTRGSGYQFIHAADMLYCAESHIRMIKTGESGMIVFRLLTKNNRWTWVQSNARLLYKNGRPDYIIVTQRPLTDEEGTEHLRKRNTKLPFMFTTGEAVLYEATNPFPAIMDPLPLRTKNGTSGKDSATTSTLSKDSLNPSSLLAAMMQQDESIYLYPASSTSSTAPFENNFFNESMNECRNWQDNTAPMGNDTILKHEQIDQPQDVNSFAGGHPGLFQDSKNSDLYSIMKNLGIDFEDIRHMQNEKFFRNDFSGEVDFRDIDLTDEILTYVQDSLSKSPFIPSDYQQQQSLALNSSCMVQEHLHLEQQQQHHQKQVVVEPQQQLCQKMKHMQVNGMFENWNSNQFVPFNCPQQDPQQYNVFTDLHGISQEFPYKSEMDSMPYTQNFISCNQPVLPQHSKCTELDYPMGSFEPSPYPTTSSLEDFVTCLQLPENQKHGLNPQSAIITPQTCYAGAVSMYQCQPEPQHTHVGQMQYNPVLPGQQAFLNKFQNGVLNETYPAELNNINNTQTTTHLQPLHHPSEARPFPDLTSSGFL

For the compound `CN(C)CCN(Cc1ccc(Cl)cc1)c1ccccn1`, the Potency entry in test [1], in [2], in test [3], in [4], in test [5] and in test [6] was “inactive” throughout. Besides, in test [7], the Potency result was “inactive”.

As for `CC(C)C[C@H]1C(=O)N2CCC[C@H]2[C@]2(O)O[C@](NC(=O)[C@@H]3C=C4c5cccc6[nH]c(Br)c(c56)C[C@H]4N(C)C3)(C(C)C)C(=O)N12`, the Potency result in test [1], in test [2], in [3], in [5], in [6] and in test [7] was “inactive” in each case. Besides, the Potency in test [4] was 4.13 µM (active).

Consider `CCN(CC)CCNC(=O)c1cc(Br)c(N)cc1OC`, for which the Potency entry in test [1], in test [8], in test [9], in test [10], in [3] and in [4] was “inactive” throughout. The Potency entry in test [5], in [6] and in test [7] was “inactive” each time.

As to `O=P(O)(OCc1ccccc1)OCc1ccccc1`, the Potency result in test [1], in [2], in test [3], in [5], in [6] and in test [7] was “inactive” throughout.

On to `CCn1cc(C(=O)O)c(=O)c2cnc(N3CCNCC3)nc21`, for which the Potency result in test [1], in test [2], in test [3], in test [4], in test [5] and in [6] was “inactive” in each case. For the same compound, the Potency result in test [7] was “inactive”.

`CNCCCN1c2ccccc2CCc2ccccc21`: the Potency entry in test [1], in test [2], in [3], in [6] and in test [7] was “inactive” each time. In addition, the Potency in [5] was 29.8 µM (active).

As for `CC1(c2ccccc2)OC(C(=O)O)=CC1=O` (centres undefined), the Potency result in test [1], in [8], in test [9], in test [10], in test [3] and in test [4] was “inactive” in each case. Also, the Potency entry in test [5] and in test [6] was “inactive” in each case.

In the case of `S=C([S-])NCCNC(=S)[S-].[Mn+2]`, the Potency entry in test [1], in test [2], in test [10], in test [5] and in test [6] was “inactive” each time. Also, in test [4], the Potency was 6.86 µM (active).

Regarding `CCCCCCCC#N`, the Potency result in test [1], in test [8], in [9], in [10], in test [3] and in test [4] was “inactive” in each case. In addition, the Potency entry in test [5] is “inactive”.

In the case of `CC(=O)c1ccc2c(c1)N(CCCN(C)C)c1ccccc1S2`, the Potency entry in test [1], in test [2], in test [10], in test [3], in [5] and in test [6] was “inactive” in each case. The Potency result in test [7] was “inactive”.

For the compound `C=CC(=O)OCCOCCOC(=O)C=C`, the values for the Potency in test [1] and in test [4] were 13.7 µM (active) and 30.8 µM (active), respectively. For the same compound, the Potency entry in test [2] and in test [5] was “inactive” throughout.

As for `C=CC(=O)OCCOCCOCCOCCOC(=O)C=C`, the Potency was 13.8 µM (active) and 19.2 µM (active) in test [1]; 24.5 µM (active) and 27.1 µM (active) in test [4]; 34.8 µM (active) in [6]. The Potency result in test [2], in [3] and in test [5] was “inactive” each time.

Regarding `O=C(OCCCCCCOC(=O)c1ccccc1)c1ccccc1`, the Potency result in test [1], in test [2], in test [3] and in test [5] was “inactive” in each case. Further, the Potency in [7] is 57.1 µM (active).

On to `CCC(CC)Nc1ccc(C)c(C)c1`, for which the Potency result in test [1], in test [8], in test [9], in test [3], in test [4] and in test [5] was “inactive” in each case. Moreover, in test [6], the Potency entry is “inactive”.

As for `COc1cc2nc(N(C)CCCNC(=O)C3CCCO3)nc(N)c2cc1OC` (centres undefined), the Potency entry in test [1], in test [8], in test [9], in [3], in test [5] and in test [6] was “inactive” each time. In test [7], the Potency result is “inactive”. For the same compound, the Potency in test [4] is 23.7 µM (active).

Turning to `O=C(Nc1ccccc1)c1ccccc1O`, the Potency entry in test [1], in test [3], in test [5], in test [6] and in test [7] was “inactive” each time. Also, the Potency was 21.7 µM (active) in [2] and 24.3 µM (active) in test [4].

As for `C#Cc1cccc(Nc2ncnc3cc(OCCOC)c(OCCOC)cc23)c1`, the Potency entry in test [1], in test [10], in [3], in test [5], in [6] and in [7] was “inactive” in each case. Besides, the Potency in test [2] is 2.66 µM (active).

As to `Cc1[nH]c(C)c(Cl)c(=O)c1Cl`, the Potency entry in [1], in [2], in [10], in [3], in test [4] and in test [5] was “inactive” throughout. The Potency result in test [6] and in [7] was “inactive” throughout.

On to `O=C(O)C(S)C(S)C(=O)O` (centres undefined), for which the Potency result in [1], in test [2], in test [3], in test [5] and in test [6] was “inactive” each time.

In the case of `CCCNCC(O)COc1ccccc1C(=O)CCc1ccccc1` (centres undefined), the Potency result in test [1], in test [2], in [3], in test [5], in test [6] and in test [7] was “inactive” each time.

With `CCCCCCCCCc1ccc(OCCOCCO)cc1`, the Potency in [1] was 21.1 µM (active) and 22.8 µM (active); in test [4], 1.62 µM (active); in test [6], 23 µM (active). The Potency result in [2], in test [9] and in test [5] was “inactive” each time.

As to `CCCCCCCCO[C@@H]1O[C@H](CO)[C@@H](O)[C@H](O)[C@H]1O`, the Potency result in test [1], in test [2], in test [10], in test [3], in [4] and in test [5] was “inactive” throughout. For the same compound, the Potency result in test [6] and in test [7] was “inactive” each time.

For the compound `c1ccc(-c2ccccn2)nc1`, the Potency result in test [1], in test [2], in test [3], in test [5] and in [6] was “inactive” in each case.

On to `C[N+]1(C)CCC(OC(=O)C(O)(c2ccccc2)C2CCCC2)C1` (centres undefined), for which the Potency entry in test [1], in test [8], in [9], in test [3], in [5] and in test [6] was “inactive” throughout. The Potency result in [7] was “inactive”.

Take `O=C(O)c1ccc(S(=O)(=O)O)cc1C(=O)O`: the Potency result in test [1], in test [2], in [10], in test [3], in test [4] and in [5] was “inactive” each time. For the same compound, the Potency entry in test [6] was “inactive”.

Take `C[Si](C)(CCCN)O[Si](C)(C)CCCN`: the Potency result in test [1], in test [8], in test [9], in test [3], in [5] and in [6] was “inactive” in each case. Besides, the Potency entry in [7] is “inactive”.

Take `CCCCO`: the Potency entry in test [1], in test [2], in test [3], in test [5], in [6] and in test [7] was “inactive” each time.

(Values after PubChem BioAssay (Tox21).)
